# In PubChem BioAssay:
# Calls of active or inactive are those of the source.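 The calls were made as follows, unless noted: active = inhibition at or above 50% at 10 µM; inactive = inhibition below 50%.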
# How the values were obtained:
# [1] = inhibitors of TNFa-induced NFkB p65 translocation, primary screen, imaging, HUVEC, MLSMR starter and 10KST1 sets (AID 438;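 active = inhibition above 20% together with a positive visual image hit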;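 also: compound added about 3h40 before a 20 min TNFalpha stimulation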;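 as to inhibition: signal is the nuclear over cytoplasmic p65 intensity ratio per well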); details: HUVEC TNFa-induced p65 nuclear translocation; cell count: measured here: nuclei count (cytotoxicity indicator), at 2.08 µM; inhibition: at 2 µM, stronger effect = higher value, 0% TNFa-plus-vehicle, 100% no-TNFa wells
# [2] = inhibitors of mutant huntingtin aggregation, primary screen, imaging, exon1htt(103Q)mCFP cells, high-content imaging (AID 483;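 active = visual image review flags a hit and inhibition of aggregation exceeds 20%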;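 also: compound exposure lasted 3 days before fixation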;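 as to nuclei count: percent of the per-plate median nuclei count of sample wells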); details: exon1htt(103Q)mCFP cell line, aggregate imaging, at 2 µM; inhibition of aggregation: stronger effect = higher value; nuclei count: measured here: cell count, toxicity
# [3] = inhibitors of E-selectin induction by TNFa, primary screen, imaging, HUVEC, immunofluorescence, MLSMR starter and 10KST1 sets (AID 487;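 active = visually confirmed hit in the image check and inhibition above 20%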;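 as to inhibition: signal is fraction of cell area covered by stained E-selectin grains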;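 as to nuclei count: 100% = median nuclei count of all wells on the same plate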); details: HUVEC TNFalpha-induced E-selectin immunofluorescence imaging, at 2 µM; inhibition: stronger effect = higher value; nuclei count: measured here: cell number, toxicity
# [4] = target: Voltage-gated potassium channel subunit beta-2 (Rattus norvegicus) (UniProt P62483); assay: KvBeta enzyme negative modulators, primary screen, biochemical, NADPH fluorescence (AID 622;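 active = fluorescence slope higher than the sample average by over 3 SD, cut at about -0.22 in these data, passing the limit was not always enough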;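 also: slope of raw intensity against log time taken from 70 to 1610 s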); details: recombinant KvBeta, 4-cyanobenzaldehyde reduction, at 10 µM, stronger effect = higher value
# Chain of Voltage-gated potassium channel subunit beta-2 (Rattus norvegicus) (P62483 whole entry, looked up): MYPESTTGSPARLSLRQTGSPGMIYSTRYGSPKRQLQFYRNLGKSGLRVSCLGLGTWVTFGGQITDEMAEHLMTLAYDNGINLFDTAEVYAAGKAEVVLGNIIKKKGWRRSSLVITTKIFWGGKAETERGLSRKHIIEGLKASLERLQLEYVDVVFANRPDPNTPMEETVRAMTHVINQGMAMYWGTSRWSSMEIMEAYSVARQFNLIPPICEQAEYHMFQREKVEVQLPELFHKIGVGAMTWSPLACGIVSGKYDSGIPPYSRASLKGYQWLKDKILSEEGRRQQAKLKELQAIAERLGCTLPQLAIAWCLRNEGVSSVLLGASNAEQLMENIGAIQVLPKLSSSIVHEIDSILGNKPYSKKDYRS
# [5] = target: Voltage-gated potassium channel subunit beta-2 (Rattus norvegicus) (UniProt P62483); assay: KvBeta positive modulators, primary screen, biochemical, NADPH fluorescence (AID 623;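 active = NADPH fluorescence slope more negative than the mean of all samples by about 3 SD, 99.7% confidence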;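 also: fluorescence intensity change per second fitted from 20 to 320 s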); details: Recombinant KvBeta, NADPH fluorescence decrease slope, 10 min; at 10 µM; stronger effect = lower value
# [6] = target: Alpha-2C adrenergic receptor (Homo sapiens) (UniProt P18825); assay: modulators of alpha2C/GIRK thallium flux, primary screen, cell-based, HEK293 alpha2C/GIRK1/2 (AID 624;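 active = fluorescence slope after compound addition differing from the mean of all screened samples at 99.7% confidence, in either direction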;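 also: slope of fluorescence ratio to pre-addition baseline per second over 15 to 24 s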); details: thallium flux BTC fluorescence, at 10 µM, actives lie on both sides
# Chain of Alpha-2C adrenergic receptor (Homo sapiens) (P18825 whole entry, looked up): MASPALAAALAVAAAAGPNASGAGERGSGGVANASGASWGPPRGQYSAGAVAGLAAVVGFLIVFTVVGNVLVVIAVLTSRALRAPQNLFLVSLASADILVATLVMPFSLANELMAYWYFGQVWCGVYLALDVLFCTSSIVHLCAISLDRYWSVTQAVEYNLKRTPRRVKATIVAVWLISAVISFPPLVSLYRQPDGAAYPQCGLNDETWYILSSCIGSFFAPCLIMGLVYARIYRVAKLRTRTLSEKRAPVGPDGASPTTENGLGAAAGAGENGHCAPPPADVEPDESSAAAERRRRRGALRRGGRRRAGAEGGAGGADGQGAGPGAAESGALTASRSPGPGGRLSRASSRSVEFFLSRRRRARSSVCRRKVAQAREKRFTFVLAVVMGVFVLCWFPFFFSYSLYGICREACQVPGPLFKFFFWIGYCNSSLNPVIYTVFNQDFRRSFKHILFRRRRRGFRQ
# [7] = inhibitors of Sendai virus-induced IRF3 signaling, primary screen, TLR/RLR signaling modifier project, cell-based, Sendai virus stimulus, luciferase, 10K MLSCN set (AID 602276); details: HEK293 RL24 IRF3 luciferase reporter, at 10 µM, stronger effect = higher value;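 also: firefly luciferase from ISG56 promoter only with Renilla not read in this screen; 0% = Sendai virus plus DMSO and 100% = medium plus DMSO without virus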
# [8] = inhibitors of poly I:C-induced TLR3 signaling, primary screen, cell-based, poly I:C stimulus, luciferase, 10K MLSCN set (AID 602277;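 active = inhibition of the reporter signal at or above 50%; inactive = inhibition below 50%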); details: HEK293-TLR3 RL24 IRF3 luciferase reporter, at 10 µM, stronger effect = higher value
Structure (SMILES),cell count [1],inhibition [1],inhibition of aggregation [2],nuclei count [2],inhibition [3],nuclei count [3],fluorescence slope [4],NADPH fluorescence slope [5],slope [6],inhibition [7],inhibition [8]
Cc1csc2nc(CSc3ccc(Cl)cc3)cn12,41,-8.7% (inactive),-15% (inactive),80.6%,-112% (inactive),138%,-0.601 (inactive),-2e-05 (inactive),0.00271 (inactive),-42.1% (inactive),-126% (inactive)
Cc1nc(NCc2ccco2)c2oc3ccccc3c2n1,337,15% (inactive),-4.3% (inactive),94.4%,19.5% (inactive),96.4%,-0.389 (inactive),-1.9e-05 (inactive),0.00599 (inactive),3.36% (inactive),-32.5% (inactive)
CSC1=N/C(=C\C=C\c2cccs2)C(=O)S1,374,-11.5% (inactive),-80.1% (inactive),106%,0.2% (inactive),115%,-0.343 (inactive),-4.4e-05 (inactive),0.00431 (inactive),10.5% (inactive),28.8% (inactive)
Cn1c(=O)c2[nH]c(NCC3CCCO3)nc2n(-c2ccccc2)c1=O (centres undefined),359,-0.4% (inactive),-11.4% (inactive),108%,-80% (inactive),116%,-0.407 (inactive),-7.1e-05 (inactive),0.00463 (inactive),14% (inactive),32.3% (inactive)
CCN(CC)Cc1csc(C(N)=O)c1,617,-1.2% (inactive),0.5% (inactive),102%,-26% (inactive),83%,-0.612 (inactive),-6.9e-06 (inactive),0.00652 (inactive),5.97% (inactive),23.4% (inactive)
CS(=O)(=O)N1CCN(c2ccccc2NC(=O)c2cccs2)CC1,629,0.5% (inactive),-6.7% (inactive),105%,-0.6% (inactive),89.5%,-0.501 (inactive),1.2e-05 (inactive),0.00365 (inactive),11.6% (inactive),18.8% (inactive)
CCCCCc1c(C)nc(N2CCc3ccccc32)[nH]c1=O,398,-2.2% (inactive),-1.3% (inactive),112%,-5.8% (inactive),89.4%,-0.609 (inactive),1.7e-05 (inactive),0.00814 (inactive),13.9% (inactive),-33.8% (inactive)
COc1ccc(S(=O)(=O)N2CCCC(C(=O)NCc3ccccn3)C2)cc1 (centres undefined),291,-2.2% (inactive),8.2% (inactive),72.3%,1.9% (inactive),76.8%,-0.477 (inactive),-2.4e-05 (inactive),0.00625 (inactive),12.7% (inactive),35.6% (inactive)
Cc1cccc(Cn2c(SCCN3CCCCC3)nc3c2c(=O)[nH]c(=O)n3C)c1,497,6.4% (inactive),-13.5% (inactive),82.4%,1.7% (inactive),95.1%,-0.442 (inactive),3.2e-05 (inactive),0.00451 (inactive),-12% (inactive),3.02% (inactive)
COc1cc(OC)c(C2C(C#N)=C(N)OC3=C2C(=O)CC(C)(C)C3)cc1OC (centres undefined),407,-2.7% (inactive),22.2% (inactive),88.4%,-27.1% (inactive),104%,-0.501 (inactive),-3.5e-05 (inactive),0.00648 (inactive),-2.62% (inactive),5.85% (inactive)
CCCNS(=O)(=O)c1ccc(OCC(=O)NCc2ccc3c(c2)OCO3)cc1,434,1.7% (inactive),-1.9% (inactive),108%,-93.9% (inactive),106%,-0.368 (inactive),-6.9e-05 (inactive),0.00408 (inactive),12.8% (inactive),17.9% (inactive)
O=C(c1ccco1)N1CCN(CC2CC3C=CC2C3)CC1 (centres undefined),269,-10.4% (inactive),-30.9% (inactive),7.7%,-30.7% (inactive),106%,-0.509 (inactive),2.8e-05 (inactive),0.00614 (inactive),-7.24% (inactive),-20% (inactive)
CCCCC(NS(=O)(=O)c1ccc(OC)cc1)C(=O)O (centres undefined),386,8.8% (inactive),-16.5% (inactive),108%,-31.9% (inactive),118%,-0.448 (inactive),-4e-05 (inactive),0.0033 (inactive),7.54% (inactive),39% (inactive)
Cc1ccc(Cl)cc1N1CCN(C(=O)C2CCCN(S(=O)(=O)c3cnc[nH]3)C2)CC1 (centres undefined),563,10.1% (inactive),-1.2% (inactive),102%,-74.4% (inactive),126%,-0.532 (inactive),-2.9e-05 (inactive),0.00714 (inactive),-6.79% (inactive),3.89% (inactive)
